Results published in PubChem BioAssay (NCI).
The panel holds about 83,000 compounds, 20% with a hit somewhere; the sample as a whole holds those more often.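 Treatment: one concentration, 48 hours, 96-well format. Scoring: percent growth, with anything below 10 considered active.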 Values without a mark were called inactive. Activity calls are given as the source filed them.

tested on: CCRF-CEM leukemia; experiment: NCI-60 one-dose screen, 48 h (100 = growth as untreated, 0 = no growth, -100 = all killed); conditions: 10 µM unless noted
Method: Growth inhibition of the CCRF-CEM human tumor cell line is measured as a screen for anti-cancer activity. Cells are grown in 96 well plates and exposed to the test compound for 48 hours. Compounds are tested at a single concentration, which is 10^-5 M for most compounds. The reported endpoint is percent growth (GI% or GIPRCNT), where numbers from 0 - 100% represent growth inhibition, and numbers from -100% - 0 represent cell death. For example, a value of 40 represents 60% growth inhibition. A value of 0 means no net growth occurred over the course of the experiment. A value of -40 indicates 40% of cells at the beginning of the experiment died by the end of the experiment. A value of -100 means all cells are dead at the end of the experiment.
NCI-60 Human Tumor Cell Lines Screen was performed using the standard one-dose NCI protocol, which is described in more detail at https://dtp.cancer.gov/discovery_development/nci-60/default.htm.
Compounds with GIPRCNT values below 10 were considered active. Activity score was based on GIPRCNT using the following formula: […]
Score is 0 for GIPRCNT values of 100 or above, 50 for GIPRCNT values of 0, and 100 for GIPRCNT values of -100.

Going from `CCCCCCCCCCOC(=O)c1ccccc1C(=O)OCCCC` to `CC[C@@H](C)[C@H](NC(=O)Cn1cc(CNC(=O)[C@@H](NC(=O)OCc2ccccc2)C(C)C)nn1)C(=O)O`, the growth rises from 103% to 106%.

Going from `COC(=O)[C@H](NC(=O)C1(C)CCC[C@]2(C)[C@H]3C[C@H]4C(C(C)C)=C[C@]3(CC[C@@H]12)[C@@H]1C(=O)CCC(=O)[C@@H]14)C(C)C` (stereo not given in full) to `C=C[C@@H]1CCC/C=C/[C@@H]2C[C@H](O)C[C@H]2[C@H](O)/C=C/C(=O)O1`, the growth falls from 104% to 12.6%.

Compared with `O=C1Nc2ccccc2/C1=C/c1ccc[nH]1`, `c1ccc(-c2ccc(-c3nc4ccccc4[nH]3)cc2)cc1` is lower in growth: 109% for the first, 38.4% for the second.

Going from `CCN1C(=O)N(c2ccccc2)C2NN=c3s/c(=C4\C(=O)N(C(C)C)c5ccccc54)c(=O)n3C21` (stereo not given) to `CN1C(=O)N(C)C2(c3ccccc3)n3c(s/c(=C\c4ccccc4)c3=O)=NNC12c1ccccc1` (stereo not given), the growth rises from 15.1% to 92.2%.

First: CCOc1cc2c(cc1OCC)C(c1cc(C)c(O)c(C)c1)NCC2 (stereo not given)
Second: COc1ccc(C2C3=C(COC3=O)N(CCO)c3cc4c(cc32)CCC4)cc1OC (stereo not given)
The growth of the first is higher: 89.6% for the first, 18.6% for the second.

First: Nc1n[nH]c2ccc([C@@H]3Nc4ccc5[nH]ncc5c4[C@H]4[C@H]5CCC(C5)[C@H]43)cc12
Second: O=C(Nc1ccc(N2CCNCC2)cc1)c1[nH]ncc1Nc1cc(C2CC2)ncn1
The growth of the first is lower: 17% for the first, 30% for the second.

First: O=C(/C=C/c1ccccc1)c1ccc(Nc2nc(NCCO)nc(Nc3ccc(Cl)cc3)n2)cc1
Second: COc1ccc(/C=C/C(=O)c2c(C)nc3ccccc3c2/C=C/c2ccccc2)cc1O
The growth of the first is higher: 60.6% for the first, 32.2% for the second.

First: Nc1ccc(-c2ccc(-c3ccccc3N)c3[nH]c4ccccc4c23)cc1
Second: COc1ccc(/C=C2\N=C(c3ccccc3)N(c3ccc(-c4nc5ccc(C)cc5s4)cc3)C2=O)cc1
The growth of the first is lower: 13% for the first, 61.9% for the second.

Compared with `COc1ccc(C2c3ccc4ccccc4c3Oc3ncn(CCCn4ccnc4)c(=N)c32)cc1OC` (stereo not given), `COc1ccc(-c2cn[nH]c2-c2cc(OC)c(OC)c(OC)c2)cc1OCc1ccccc1` is higher in growth: 42.1% for the first, 47% for the second.

Compared with `COc1cc(C=C2C(=O)N(C)C(=O)N(C)C2=O)cc(CN2CCCCC2)c1O`, `COc1cc(/C=C2\CN(C)C/C(=C\c3cc(CN4CCCC4)c(O)c(OC)c3)C2=O)cc(CN2CCCC2)c1O` is lower in growth: 109% for the first, 34.1% for the second.

Going from `CNCCNc1nc2ccccc2c2c(=O)c3cccc(OC)c3sc12` to `CCCCC1COc2cccc3c2N1C=C/C3=C\C(=O)N(C)c1ccccc1` (stereo not given), the growth rises from 12.2% to 47.6%.

Compared with `COc1ccc(CCN2C(=O)CCSC2=S)cc1`, `COc1ccc(CCN2C(=O)/C(=C/c3ccc(C4Oc5ccccc5C5CC(c6cccc(OC)c6)=NN54)cc3)SC2=S)cc1` (stereo not given) is higher in growth: 30% for the first, 98.8% for the second.

Compared with `CCOC(=O)c1cc2c(n1Cc1ccccc1)-c1oncc1CCC2`, `CCN1C(=O)N(CC)C2C1NC(=S)N2/N=C/C=C/c1ccccc1OC` (stereo not given) is lower in growth: 66.4% for the first, 13.8% for the second.

Compared with `CN(C)c1ccc(N=Cc2ccc(N3CCOCC3)cc2)cc1`, `NS(=O)(=O)c1ccc(CCN=C=S)cc1` is lower in growth: 58.8% for the first, 10.4% for the second.

For `COc1ccc(N(C)c2nc(N)nc3sc4c(c23)CCCC4)cc1`, the growth was 9.1% (active).
With `CCOC(=O)c1cc2c(n1Cc1cc(OC)cc(OC)c1)-c1oncc1CCC2` the growth was 9.16% (active).
`CCOC(=O)c1sc(-c2ccc(OS(=O)(=O)c3cccs3)c(C=O)c2)nc1C` was tested, and the growth was 7.57% (active).
In the case of `O=C(Nc1ccc(Br)cc1F)c1cc(Cl)ccc1O`, the growth is reported as 5.57% (active).
With `O=[N+]([O-])c1cc2c(ccc3occc32)o1` the growth was 9.79% (active).
In the case of `O=c1oc2ccc(I)cc2c(=O)n1-c1ccc(Br)cc1F`, the growth is reported as 8.26% (active).
With `CCOC(=O)C1=C(C)N=c2s/c(=C\c3ccccc3O)c(=O)n2C1c1ccc(OC)c2ccccc12` (stereo not given) the growth was 2.51% (active).
`O=c1oc2ccc(I)cc2c(=O)n1-c1ccc(I)cc1F` was tested, and the growth was 6.91% (active).
In the case of `O=c1oc2ccc(Cl)cc2c(=O)n1-c1ccc(I)cc1F`, the growth is reported as 7.15% (active).
With `FC(F)(F)c1cccc(Nc2nc(-c3ccccc3)nc3ncccc23)c1` the growth was -21.6% (active).
`O=C(Nc1ccc(I)cc1F)c1cc(Cl)ccc1O` was tested, and the growth was 7.89% (active).
`Cc1ccc(S(=O)(=O)c2c(COC(=O)c3cccc(C)c3)c(-c3ccccc3)nn2C)cc1` was tested, and the growth was -7.63% (active).
